Results from the supplement of paper PMC10127200.
Structures can show the parent of a compound that is named as a salt.

Key:
Test in all cases: Euclidean distance of Cell Painting phenotypic profile (signed KS, 77 features) to DMSO centroid (dimensionless distance); 5 or 10 uM (library dependent); higher = stronger phenotypic change vs DMSO (phenoactivity)
Settings in all cases: 48 h
786-O = tested on: 786-O
Summary of the method: (§1)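 Stained cells were imaged confocally at 20X with 9 fields per well, after 48 h of exposure to library compounds at 10 or 5 uM (set by library; 0.1% DMSO final). The cells were five cancer lines and a healthy fibroblast line. From the images, Harmony extracted 77 features, each expressed as a signed Kolmogorov-Smirnov statistic relative to same-plate vehicle wells. Phenoactivity is measured as Euclidean distance to the median vehicle profile, using plate-position-corrected, correlation-weighted profiles averaged across replicates at the top dose.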

A549 = tested on: A549
Summary of the method: as §1

DU145 = tested on: DU145
Summary of the method: as §1

FB = tested on: FB
Summary of the method: as §1

HEPG2 = tested on: HEPG2
Summary of the method: as §1

OVCAR4 = tested on: OVCAR4
Summary of the method: as §1

Row | Structure (SMILES) | Euclidean distance (786-O) | Euclidean distance (A549) | Euclidean distance (DU145) | Euclidean distance (FB) | Euclidean distance (HEPG2) | Euclidean distance (OVCAR4)
1 | COc1cc(OC2CCN(C)CC2)ccc1Nc1ncc2c(n1)n(C1CCCC1)c(=O)n2C | 1.53 | 2.28 | 1.39 | 2.84 | 1.78 | 1.83
2 | Cc1cnc(-c2cnc(NCCNc3ccc(C#N)cn3)nc2-c2ccc(Cl)cc2Cl)[nH]1 | 1.86 | 2.18 | 1.61 | 1.12 | 1.15 | 1.13
3 | CCC[C@H](N[C@@H](C)C(=O)N1[C@H](C(=O)O)C[C@@H]2CCCC[C@@H]21)C(=O)OCC [Perindopril Erbumine] | 1.37 | 0.943 | 1.24 | 0.906 | 1.41 | 0.854
4 | O=C(NCc1ccncc1)C12CC3CC(C1)CC(c1ccc(Cl)cc1)(C3)C2 | 1.47 | 1.24 | 1.1 | 0.743 | 0.955 | 0.981
5 | C[n+]1ccccc1C=NO [Pralidoxime Iodide] | 1.45 | 0.771 | 0.975 | 0.641 | 0.434 | 0.907
6 | Cc1c(S(=O)(=O)O)oc2c1C(=O)C(=O)c1c-2ccc2c1CCCC2(C)C [Tanshinone IIA sulfonate (sodium)] | 0.814 | 0.633 | 1.71 | 1.05 | 0.728 | 1.24
7 | CC(C)CCNc1ncccc1C(=O)N1CCN(Cc2ccccc2)CC1 | 0.757 | 0.542 | 0.821 | 0.894 | 0.864 | 0.631
8 | COCC[n+]1c2c(n(Cc3cnccn3)c1C)C(=O)c1ccccc1C2=O [YM155 (Sepantronium Bromide)] | 5.76 | 5.14 | 7.03 | 5.89 | 3.26 | 5.47
9 | CC1(C)OCCn2c1nc1c(N3CCOCC3)nc(-c3cnc(N)nc3)nc12 | 2.79 | 2.94 | 2.05 | 4.44 | 2.32 | 2.93
10 | COc1ccc2c(c1)c(CC(=O)O)c(C)n2C(=O)c1ccc(Cl)cc1 [Indomethacin] | 1.44 | 0.49 | 1.66 | 0.86 | 1.8 | 1.2
11 | NCCCC[C@H](N[C@@H](CCc1ccccc1)C(=O)O)C(=O)N1CCC[C@H]1C(=O)O [Lisinopril dihydrate] | 1.2 | 0.621 | 0.821 | 0.86 | 0.746 | 1.51
12 | CC(C)(C)NCC(O)c1cc(O)cc(O)c1 (stereo unspecified) [Terbutaline Sulfate] | 1.21 | 0.707 | 0.835 | 1.27 | 0.547 | 0.825
13 | CCCc1nc2c(C)cc(-c3nc4ccccc4n3C)cc2n1Cc1ccc(-c2ccccc2C(=O)O)cc1 [Telmisartan] | 1.83 | 0.747 | 1.03 | 1.03 | 1.95 | 1.02
14 | CC(C)(C)OC(=O)N[C@H]1CCCCC/C=C\[C@@H]2C[C@@]2(C(=O)NS(=O)(=O)C2CC2)NC(=O)[C@@H]2C[C@@H](OC(=O)N3Cc4cccc(F)c4C3)CN2C1=O [Danoprevir (ITMN-191)] | 1.4 | 0.94 | 1.41 | 1.19 | 2.24 | 1.69
15 | CC1CC(OC(=O)C(O)c2ccccc2)CC(C)(C)C1 (stereo unspecified) [Cyclandelate] | 1.19 | 1.12 | 1.02 | 0.843 | 0.782 | 1.02
16 | COC(=O)Nc1nc2cc(C(=O)c3ccc(F)cc3)ccc2[nH]1 [Flubendazole] | 2.74 | 2.91 | 3.24 | 2.46 | 2.16 | 3.1
17 | Cc1[nH]c(/C=C2\C(=O)Nc3ccccc32)c(C)c1CCC(=O)O [TSU-68 (SU6668. Orantinib)] | 0.704 | 0.699 | 0.85 | 0.825 | 0.787 | 0.814
18 | COc1cc2c(cc1OC)CN(CCc1ccc(NC(=O)c3cc(OC)c(OC)cc3NC(=O)c3cnc4ccccc4c3)cc1)CC2 [Tariquidar] | 0.987 | 1.26 | 1 | 1.17 | 0.844 | 1.04
19 | CC1(C)OC(=O)NC1=O [5.5-Dimethyloxazolidine-2.4-dione] | 0.865 | 0.849 | 1.06 | 1.02 | 0.557 | 0.894
20 | Cc1ccc(NC(=O)c2ccc(CN3CCN(C)CC3)cc2)cc1Nc1nc(-c2cccnc2)cs1 [Masitinib (AB1010)] | 2.6 | 2.76 | 2.65 | 3.16 | 2.4 | 2.08
21 | N=C(N)NCCC[C@H](N)C(=O)O [L-arginine] | 1.03 | 0.798 | 1.21 | 0.843 | 0.876 | 0.97
22 | CC(=O)Nc1ccc(C(=O)Nc2ccccc2N)cc1 [CI994 (Tacedinaline)] | 1.29 | 1.67 | 1.56 | 2.76 | 1.83 | 1.94
23 | CC[C@@H]1C(=O)N(C)c2cnc(Nc3ccc(C(=O)N[C@H]4CC[C@H](N5CCN(CC6CC6)CC5)CC4)cc3OC)nc2N1C(C)C [Volasertib (BI 6727)] | 4.44 | 4.28 | 4.03 | 5.55 | 3.66 | 4.01

Row | Structure (SMILES) | Euclidean distance (786-O) | Euclidean distance (A549) | Euclidean distance (DU145) | Euclidean distance (FB) | Euclidean distance (HEPG2) | Euclidean distance (OVCAR4)
24 | Oc1ccc(Cl)c2cccnc12 [Cloxiquine] | 1.62 | 2.13 | 1.92 | 2.66 | 1.62 | 1.97
25 | CC(C)(C)NCC(O)COc1cccc2c1CCC(=O)N2 (stereo unspecified) [Carteolol HCl] | 1.14 | 0.612 | 0.836 | 1.22 | 0.541 | 2.01
26 | Cc1[nH]c2ccccc2c1CCNCc1ccc(/C=C/C(=O)NO)cc1 [Panobinostat] | 3.44 | 4.4 | 4.84 | 3.48 | 4.4 | 3.58
27 | C[C@H]1[C@H](OC(=O)CCC(=O)O)O[C@@H]2O[C@@]3(C)CC[C@H]4[C@H](C)CC[C@@H]1[C@@]24OO3 [Artesunate] | 1.44 | 2.06 | 1.01 | 1.66 | 1.03 | 1.88
28 | COc1cc(C(C)=O)ccc1O [Apocynin] | 0.601 | 1.23 | 0.921 | 0.872 | 1.6 | 0.864
29 | CC(C)C[C@H](NC(=O)[C@H]1O[C@@H]1C(=O)O)C(=O)NCCCCN=C(N)N | 1.31 | 1.07 | 1.07 | 1.02 | 0.615 | 1.09
30 | COc1ccc(C(=O)c2ccccc2)c(O)c1 [Oxybenzone] | 1.07 | 0.943 | 0.824 | 1.34 | 0.753 | 1.32
31 | CN(CCN1CCC(OC(=O)Nc2ccccc2-c2ccccc2)CC1)C(=O)c1ccc(CN2CCC(C(N)=O)CC2)cc1 [Revefenacin] | 1.01 | 1.27 | 1.01 | 1.33 | 1.25 | 1.44
32 | CC[C@H](NC(=O)[C@H](C)NC)C(=O)N1C[C@@H](O)C[C@H]1Cc1c(-c2[nH]c3cc(F)ccc3c2C[C@@H]2C[C@H](O)CN2C(=O)[C@H](CC)NC(=O)[C@H](C)NC)[nH]c2cc(F)ccc12 [Birinapant] | 1.15 | 1.08 | 2.69 | 1.06 | 2.95 | 1.97
33 | C/C(=N\NC(=S)N1CCC1)c1ccccn1 | 3.65 | 3.49 | 3.44 | 3.45 | 4.41 | 4.89
34 | O=C1N=C(O)NC1(c1ccccc1)c1ccccc1 [Phenytoin sodium] | 0.57 | 0.743 | 0.884 | 1.08 | 0.937 | 1.27
35 | CCC[C@@H](C=O)NC(=O)[C@H](CC(C)C)NC(=O)[C@H](CC(C)C)NC(=O)OCc1ccccc1 | 5.22 | 4.01 | 5.17 | 4.63 | 4.52 | 5.15
36 | CC(C)OC(=O)CCC/C=C\C[C@@H]1[C@@H](/C=C/[C@@H](O)COc2cccc(C(F)(F)F)c2)[C@H](O)C[C@@H]1O [Travoprost] | 0.945 | 0.886 | 0.732 | 1.11 | 1.07 | 1.25
37 | CN1[C@@H]2CC[C@H]1C[C@@H](OC(c1ccccc1)c1ccccc1)C2 [Benztropine mesylate] | 1.38 | 0.973 | 1.51 | 1.56 | 1.19 | 1.21
38 | O=C(CCCCCCNC(=O)c1cnc(N(c2ccccc2)c2ccccc2)nc1)NO [Ricolinostat (ACY-1215)] | 1.87 | 1.63 | 1.29 | 3.31 | 2.26 | 2.18
39 | O=c1cc(-c2ccc(O)cc2)oc2cc(O)cc(O)c12 [Apigenin] | 1.18 | 0.946 | 1.17 | 1.39 | 1.73 | 1.32
40 | Cc1ccnc2c1NC(=O)c1cccnc1N2C1CC1 [Nevirapine] | 1.2 | 0.789 | 0.803 | 0.827 | 1.93 | 0.872
41 | CC1=C(C(=O)Nc2cc3cn[nH]c3cc2F)C(c2ccc(C(F)(F)F)cc2)CC(=O)N1 (stereo unspecified) | 2.35 | 1.68 | 2.39 | 2.35 | 0.954 | 2.51
42 | Clc1ccc(C(c2ccccc2Cl)C(Cl)Cl)cc1 (stereo unspecified) [Mitotane] | 0.994 | 0.919 | 1.27 | 1.79 | 1.84 | 1.45
43 | CCCCCOc1ccc(-c2ccc(-c3ccc(C(=O)N[C@H]4C[C@@H](O)[C@@H](O)NC(=O)[C@@H]5[C@@H](O)[C@@H](C)CN5C(=O)[C@H]([C@@H](C)O)NC(=O)[C@H]([C@H](O)[C@@H](O)c5ccc(O)cc5)NC(=O)[C@@H]5C[C@@H](O)CN5C(=O)[C@H]([C@@H](C)O)NC4=O)cc3)cc2)cc1 | 0.818 | 0.702 | 1.21 | 0.749 | 1.21 | 1.01
44 | Cc1ccc(/C=C2/C(=O)C3(C)CCC2C3(C)C)cc1 (stereo unspecified) [4-Methylbenzylidene camphor] | 1.01 | 1.2 | 0.926 | 0.895 | 0.613 | 1.22
45 | OCCn1cc(-c2ccc3c(c2)CC/C3=N\O)c(-c2ccncc2)n1 | 1.79 | 0.879 | 1.22 | 1.93 | 0.823 | 1.88
46 | CC(C)c1noc(N2CCC(COc3ccc(-c4ccc(S(C)(=O)=O)cc4)nc3)CC2)n1 | 1.17 | 1.53 | 0.872 | 0.701 | 0.585 | 0.984
